# In PubChem BioAssay (EPA / NIEHS):
# Several values for one entry are separate records, joined by “and”; a condition that tells them apart may be missing. Identical values can stand only once. Records with an inconclusive call do not appear. Where a structure was tested more than once in an assay, its records may differ in their call. Activity calls are given as the source filed them. How the source made its calls, unless noted: active means hit-call score of the fitted dose curve at least 0.9, where 1 is the maximum; inactive means score below 0.9.
# What was measured:
# [1] = target: Glucocorticoid receptor (Homo sapiens) (UniProt P04150); assay: ATG_GR_TRANS: Attagene TRANS-FACTORIAL HepG2 Assay for human Glucocorticoid Receptor (GR) (AID 2282978; active means hit-call score of the fitted dose curve at least 0.9, where 1 is the maximum;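 further: activators score as hits since higher reporter transcript over DMSO is fitted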); details: HepG2 Attagene TRANS GR reporter, mRNA transcription
# Sequence of Glucocorticoid receptor (Homo sapiens) (P04150 whole entry, looked up): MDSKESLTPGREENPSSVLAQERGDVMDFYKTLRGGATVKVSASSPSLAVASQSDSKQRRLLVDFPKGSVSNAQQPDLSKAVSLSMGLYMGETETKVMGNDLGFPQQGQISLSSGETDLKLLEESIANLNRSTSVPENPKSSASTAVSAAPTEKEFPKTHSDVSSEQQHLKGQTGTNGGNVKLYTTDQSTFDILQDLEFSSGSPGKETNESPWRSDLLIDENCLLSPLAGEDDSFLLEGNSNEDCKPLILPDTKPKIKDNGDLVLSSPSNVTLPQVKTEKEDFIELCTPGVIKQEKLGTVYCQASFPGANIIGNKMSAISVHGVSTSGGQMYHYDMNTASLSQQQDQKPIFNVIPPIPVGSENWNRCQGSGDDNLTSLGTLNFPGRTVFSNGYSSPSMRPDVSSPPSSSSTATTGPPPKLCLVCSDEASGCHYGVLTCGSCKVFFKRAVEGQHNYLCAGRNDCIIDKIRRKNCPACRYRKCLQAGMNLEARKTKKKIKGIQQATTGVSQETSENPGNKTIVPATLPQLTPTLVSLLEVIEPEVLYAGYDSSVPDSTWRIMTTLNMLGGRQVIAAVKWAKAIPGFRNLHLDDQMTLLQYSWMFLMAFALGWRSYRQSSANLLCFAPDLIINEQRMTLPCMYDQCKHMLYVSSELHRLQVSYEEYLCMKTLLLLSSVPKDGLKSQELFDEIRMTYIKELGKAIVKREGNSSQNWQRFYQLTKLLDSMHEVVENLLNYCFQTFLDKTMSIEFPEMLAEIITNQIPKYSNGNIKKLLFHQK
# Procedure, shortened: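 After 24 h incubation with test chemical, transfected HepG2 cells were lysed for RNA; reporter cDNA was amplified, FAM-labelled, HpaI-digested and sized on a capillary analyser. Signal gain relative to DMSO was scored.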
# [2] = target: Oxysterols receptor LXR-alpha (Homo sapiens) (UniProt Q13133); assay: ATG_LXRa_TRANS: Attagene TRANS-FACTORIAL HepG2 Assay for human Liver X Receptor alpha (LXRa) (AID 2282980; active means hit-call score of the fitted dose curve at least 0.9, where 1 is the maximum); details: HepG2 Attagene TRANS reporter, LXRa transactivation
# Sequence of Oxysterols receptor LXR-alpha (Homo sapiens) (Q13133 whole entry, looked up, the tested form may be a part): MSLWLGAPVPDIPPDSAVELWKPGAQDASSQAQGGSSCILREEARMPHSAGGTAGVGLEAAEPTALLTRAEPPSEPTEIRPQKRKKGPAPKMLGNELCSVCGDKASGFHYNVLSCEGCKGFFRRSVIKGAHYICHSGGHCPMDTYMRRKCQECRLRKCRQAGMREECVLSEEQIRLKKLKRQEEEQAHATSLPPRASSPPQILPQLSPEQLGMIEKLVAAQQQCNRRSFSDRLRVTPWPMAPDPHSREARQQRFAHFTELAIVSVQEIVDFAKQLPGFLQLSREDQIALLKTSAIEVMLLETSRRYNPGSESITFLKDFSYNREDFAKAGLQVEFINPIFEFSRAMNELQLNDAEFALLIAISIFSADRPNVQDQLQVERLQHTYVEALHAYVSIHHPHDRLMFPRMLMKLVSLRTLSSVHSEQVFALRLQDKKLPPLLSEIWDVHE
# Procedure, shortened: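 Transfect HepG2 with GAL4-UAS multiplex reporter constructs (TRANS format, chimeric receptor-GAL4); treat 24 h; extract RNA, reverse-transcribe, PCR-amplify, FAM-label, HpaI-digest; resolve fragments by capillary electrophoresis. Upward response vs DMSO.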
# [3] = target: Oxysterols receptor LXR-beta (Homo sapiens) (UniProt P55055); assay: ATG_LXRb_TRANS: Attagene TRANS-FACTORIAL HepG2 Assay for human Liver X Receptor beta (LXRb) (AID 2282981; active means hit-call score of the fitted dose curve at least 0.9, where 1 is the maximum); details: HepG2 Attagene TRANS GAL4-LXRb reporter, mRNA
# Sequence of Oxysterols receptor LXR-beta (Homo sapiens) (P55055 whole entry, looked up, the tested form may be a part): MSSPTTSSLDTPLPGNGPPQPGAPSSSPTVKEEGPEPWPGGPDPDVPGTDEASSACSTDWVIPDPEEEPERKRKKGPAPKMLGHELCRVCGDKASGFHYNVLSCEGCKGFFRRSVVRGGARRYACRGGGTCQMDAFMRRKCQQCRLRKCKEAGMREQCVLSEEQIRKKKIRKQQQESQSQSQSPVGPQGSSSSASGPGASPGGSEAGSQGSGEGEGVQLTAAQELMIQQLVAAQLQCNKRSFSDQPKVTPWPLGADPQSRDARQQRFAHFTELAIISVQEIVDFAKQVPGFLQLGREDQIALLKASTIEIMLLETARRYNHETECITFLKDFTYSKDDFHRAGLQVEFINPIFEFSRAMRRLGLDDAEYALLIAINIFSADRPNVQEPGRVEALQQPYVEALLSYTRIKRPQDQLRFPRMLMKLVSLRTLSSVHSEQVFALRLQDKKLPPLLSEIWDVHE
# Procedure, shortened: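 Transient transfection HepG2 (multiplexed RTUs, GAL4-UAS); NR-Gal4 chimera; 24 h exposure; RNA → RT-PCR → 6-FAM primer extension → HpaI → CE; increase vs DMSO.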
# [4] = target: Hepatocyte nuclear factor 4-alpha (Homo sapiens) (UniProt P41235); assay: ATG_HNF4a_TRANS: Attagene TRANS-FACTORIAL HepG2 Assay for human Hepatocyte Nuclear Factor 4 alpha (HNF4a) (AID 2282982; active means hit-call score of the fitted dose curve at least 0.9, where 1 is the maximum); details: HepG2 HNF4a transactivation reporter, mRNA readout
# Sequence of Hepatocyte nuclear factor 4-alpha (Homo sapiens) (P41235 whole entry, looked up, the tested form may be a part): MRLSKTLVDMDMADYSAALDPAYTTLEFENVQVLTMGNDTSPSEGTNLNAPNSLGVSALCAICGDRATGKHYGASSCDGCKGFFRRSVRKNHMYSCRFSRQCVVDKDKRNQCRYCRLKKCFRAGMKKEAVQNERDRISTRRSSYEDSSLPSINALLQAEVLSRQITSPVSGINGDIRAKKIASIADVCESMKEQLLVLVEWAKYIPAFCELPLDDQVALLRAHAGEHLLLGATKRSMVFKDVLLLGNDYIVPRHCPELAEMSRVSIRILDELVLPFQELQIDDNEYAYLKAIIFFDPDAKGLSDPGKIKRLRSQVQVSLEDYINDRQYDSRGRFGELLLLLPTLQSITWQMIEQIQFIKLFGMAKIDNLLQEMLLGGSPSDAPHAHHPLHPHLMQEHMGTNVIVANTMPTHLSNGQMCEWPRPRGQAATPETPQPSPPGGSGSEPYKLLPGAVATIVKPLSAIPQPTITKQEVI
# Procedure, shortened: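 Readout is fluorescent reporter-transcript fragments resolved by capillary electrophoresis after RT-PCR from HepG2 cells dosed for 24 h. Cells carried transfected GAL4-UAS reporter constructs measuring exogenous NR-GAL4 chimera activity; DMSO served as baseline.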
# [5] = ATG_M_06_TRANS: Attagene TRANS-FACTORIAL HepG2 Assay for M06 Transcription Factor (Internal Marker) (AID 2282983; active means hit-call score of the fitted dose curve at least 0.9, where 1 is the maximum); details: HepG2 Attagene TRANS M06 internal marker reporter
# Procedure, shortened: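 Transfect HepG2 with MRTUs → dose compounds 24 h → isolate RNA, oligo(dT) RT → PCR with reporter primers → 6-FAM primer extension → HpaI digest → CE fragment analysis. Positive direction vs DMSO.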
# [6] = ATG_M_32_TRANS: Attagene TRANS-FACTORIAL HepG2 Assay for M32 Transcription Factor (Internal Marker) (AID 2282984; active means hit-call score of the fitted dose curve at least 0.9, where 1 is the maximum;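 further: transcript level of a background control reporter unit measured by RT-PCR and capillary electrophoresis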); details: HepG2 Attagene TRANS M32 internal marker reporter
# Procedure, shortened: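 Measures reporter mRNA induction in human HepG2 liver cells after 24 h chemical treatment. Transcripts from transiently transfected GAL4-UAS reporter units are amplified, fluorescently labelled and sized by capillary electrophoresis; gain of signal relative to DMSO.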
# [7] = target: Nuclear receptor subfamily 4 group A member 2 (Homo sapiens) (UniProt P43354); assay: ATG_NURR1_TRANS: Attagene TRANS-FACTORIAL HepG2 Assay for human Nuclear Receptor Related Protein 1 (NURR1) (AID 2282985; active means hit-call score of the fitted dose curve at least 0.9, where 1 is the maximum); details: HepG2 Attagene TRANS reporter, mRNA readout
# Sequence of Nuclear receptor subfamily 4 group A member 2 (Homo sapiens) (P43354 whole entry, looked up, the tested form may be a part): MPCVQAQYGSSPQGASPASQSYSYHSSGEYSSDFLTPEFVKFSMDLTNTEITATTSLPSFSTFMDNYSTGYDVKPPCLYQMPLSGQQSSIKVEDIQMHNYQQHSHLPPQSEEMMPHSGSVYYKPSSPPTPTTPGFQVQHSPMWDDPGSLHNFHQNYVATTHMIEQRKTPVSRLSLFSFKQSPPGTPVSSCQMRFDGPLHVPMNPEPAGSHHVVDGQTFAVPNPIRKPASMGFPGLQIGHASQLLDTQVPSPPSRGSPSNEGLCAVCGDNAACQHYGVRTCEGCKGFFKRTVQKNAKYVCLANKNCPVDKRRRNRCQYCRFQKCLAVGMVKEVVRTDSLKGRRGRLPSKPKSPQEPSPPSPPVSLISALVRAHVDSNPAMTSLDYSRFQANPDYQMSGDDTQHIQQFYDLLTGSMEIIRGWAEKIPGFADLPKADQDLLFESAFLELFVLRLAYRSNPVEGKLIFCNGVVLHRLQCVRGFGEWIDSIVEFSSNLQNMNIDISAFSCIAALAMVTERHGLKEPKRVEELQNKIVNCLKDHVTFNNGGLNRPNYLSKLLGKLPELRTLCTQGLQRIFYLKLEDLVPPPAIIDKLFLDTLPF
# Procedure, shortened: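 Transient transfection of HepG2, human liver cells, with multiple GAL4-UAS reporter transcription units. Cells dosed 24 h, RNA isolated, reverse-transcribed, PCR-amplified, FAM-labelled, HpaI-digested, sized by capillary electrophoresis. DMSO served as negative control.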
# [8] = target: Transcriptional activator Myb (Homo sapiens) (UniProt P10242); assay: ATG_Myb_CIS: Attagene CIS-FACTORIAL HepG2 Assay for human Myeloblastosis (Myb) Proto-Oncogene Transcription Factor (AID 2282986); details: HepG2 Attagene CIS-FACTORIAL Myb reporter transcription; actives raise or lower the signal
# Procedure, shortened: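 After 24 h of compound dosing, total RNA from transfected HepG2 cells is reverse-transcribed and the reporter sequences amplified, labeled and separated by capillary electrophoresis. Values come from bidirectional fitting against DMSO.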
# [9] = target: Nuclear respiratory factor 1 (Homo sapiens) (UniProt Q16656); assay: ATG_NRF1_CIS: Attagene CIS-FACTORIAL HepG2 Assay for human Nuclear Respiratory Factor 1 (NRF1) Orphan Gene (AID 2282987); details: HepG2 NRF1 cis-element reporter, Attagene multiplex; actives raise or lower the signal
# Sequence of Nuclear respiratory factor 1 (Homo sapiens) (Q16656 whole entry, looked up): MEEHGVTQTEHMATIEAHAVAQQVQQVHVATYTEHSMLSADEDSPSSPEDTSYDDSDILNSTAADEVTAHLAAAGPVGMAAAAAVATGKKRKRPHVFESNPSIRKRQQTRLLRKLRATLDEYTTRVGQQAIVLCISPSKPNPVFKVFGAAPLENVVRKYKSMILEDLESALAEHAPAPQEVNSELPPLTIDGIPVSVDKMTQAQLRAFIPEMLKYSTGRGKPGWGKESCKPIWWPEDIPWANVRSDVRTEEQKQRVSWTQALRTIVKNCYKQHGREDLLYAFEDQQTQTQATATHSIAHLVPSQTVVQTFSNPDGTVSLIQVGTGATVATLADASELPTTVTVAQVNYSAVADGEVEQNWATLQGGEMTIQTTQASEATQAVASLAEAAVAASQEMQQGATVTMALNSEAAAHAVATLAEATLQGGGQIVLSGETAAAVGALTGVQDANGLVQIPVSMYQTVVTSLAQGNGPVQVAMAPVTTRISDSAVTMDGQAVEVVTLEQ
# Procedure, shortened: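 Measured: fluorescent reporter-specific RT-PCR products from transfected HepG2 cells, separated by capillary electrophoresis. Exposure lasted 24 h. Analysis used bidirectional curve fitting with DMSO as negative control.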
# [10] = ATG_NFI_CIS: Attagene CIS-FACTORIAL HepG2 Assay for human Nuclear Factor I (NFI) (AID 2282989); details: HepG2 cis-regulatory reporter, NFI response element transcription; actives raise or lower the signal
# Procedure, shortened: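 Transient MRTU transfection of HepG2 → 24 h chemical dosing → total RNA, oligo(dT) RT → PCR, 6-FAM primer extension, HpaI cut → capillary electrophoresis. Endpoint fitted bidirectionally relative to DMSO.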
# [11] = ATG_NF_kB_CIS: Attagene CIS-FACTORIAL HepG2 Assay for human Nuclear Factor Kappa B (NF-kB) (AID 2282991); details: HepG2 Attagene cis-factorial NF-kB reporter mRNA; actives raise or lower the signal
# Procedure, shortened: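 Fluorescence of labelled RT-PCR products separated by capillary electrophoresis gives reporter mRNA levels from transfected HepG2 cells exposed 24 h; values are fitted in both directions relative to DMSO.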
# [12] = ATG_NRF2_ARE_CIS: Attagene CIS-FACTORIAL HepG2 Assay for human Nuclear Factor Erythroid 2 Related Factor 2 (NFR2) response to Antioxidant Response Elements (ARE) (AID 2282992); details: HepG2 Attagene ARE/NRF2 reporter, transcription factor activity; actives raise or lower the signal
# Procedure, shortened: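 Multiplexed reporter mRNA profiling in HepG2 after a 24 h chemical exposure. Curves fitted in both directions relative to DMSO negative control.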
# [13] = ATG_Oct_MLP_CIS: Attagene CIS-FACTORIAL HepG2 Assay for human Octamer-Binding Transcription Factor (Oct) (AID 2282993); details: HepG2 Attagene cis-factorial Oct reporter, mRNA; actives raise or lower the signal
# Procedure, shortened: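 Transient MRTU transfection of HepG2 → 24 h compound treatment → RNA isolation, reverse transcription, PCR → 6-FAM primer extension, HpaI digest → capillary electrophoresis. Activity fitted both directions against DMSO.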
# [14] = BSK_3C_TissueFactor: BioMAP Diversity Plus: 3C Assay for Tissue Factor Biomarker Activity (AID 2282997); details: BioMAP 3C HUVEC, tissue factor biomarker readout; actives raise or lower the signal
# Procedure, shortened: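 ELISA read-out of Tissue Factor levels on human umbilical vein endothelium collected 24 h after chemical dosing. Gain or loss of signal was fitted relative to DMSO.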
# [15] = BSK_3C_uPAR: BioMAP Diversity Plus: 3C Assay for Urokinase-type plasminogen activator receptor (uPAR) Biomarker Activity (AID 2282998); details: BioMAP 3C HUVEC, uPAR biomarker ELISA; actives raise or lower the signal
# Procedure, shortened: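 ELISA readout of uPAR on human vascular endothelium (umbilical vein primary cells), taken 24 h after chemical dosing. Increases and decreases are both fitted relative to DMSO vehicle.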
# [16] = BSK_3C_VCAM1: BioMAP Diversity Plus: 3C Assay for Vascular cell adhesion molecule 1 (VCAM1) Biomarker Activity (AID 2282999); details: BioMAP 3C HUVEC, VCAM1 ELISA, cytokine-stimulated; actives raise or lower the signal
# Procedure, shortened: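 Endothelial cells from human umbilical vein are treated with test chemical. At 24 h, VCAM-1 is measured by ELISA, and responses in either direction are fitted relative to DMSO.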
# [17] = BSK_4H_Eotaxin3: BioMAP Diversity Plus: 4H Assay for Eotaxin 3 Biomarker Activity (AID 2283000); details: primary human endothelial cells (HUVEC); actives raise or lower the signal;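 on outcome: CCL26 protein level quantified by ELISA in parallel with SRB cytotoxicity check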
# Procedure, shortened: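 Chemicals were added to human umbilical vein endothelium cultures, and Eotaxin-3 was quantified by ELISA at 24 h. Values were derived by bidirectional fitting with DMSO serving as negative control and activity baseline.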
# [18] = target: Myc proto-oncogene protein (Homo sapiens) (UniProt P01106); assay: ATG_Myc_CIS: Attagene CIS-FACTORIAL HepG2 Assay for human Myelocytomatosis (Myc) Proto-Oncogene Transcription Factor (AID 2282990); details: HepG2, Attagene cis-reporter transcription factor activity; actives raise or lower the signal
# Sequence of Myc proto-oncogene protein (Homo sapiens) (P01106 whole entry, looked up): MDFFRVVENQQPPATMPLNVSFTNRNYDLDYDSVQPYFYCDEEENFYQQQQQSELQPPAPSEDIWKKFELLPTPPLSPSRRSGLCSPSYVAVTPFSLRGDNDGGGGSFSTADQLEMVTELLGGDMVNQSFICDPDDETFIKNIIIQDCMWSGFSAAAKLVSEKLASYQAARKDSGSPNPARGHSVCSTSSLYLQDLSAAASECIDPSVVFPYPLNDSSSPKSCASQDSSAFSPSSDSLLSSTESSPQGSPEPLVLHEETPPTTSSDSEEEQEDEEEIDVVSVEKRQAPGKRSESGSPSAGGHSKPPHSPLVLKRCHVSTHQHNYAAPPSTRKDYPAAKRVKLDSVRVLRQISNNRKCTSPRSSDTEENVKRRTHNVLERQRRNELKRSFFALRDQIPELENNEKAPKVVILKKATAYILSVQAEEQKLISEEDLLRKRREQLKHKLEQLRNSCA
# Procedure, shortened: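 HepG2, transient MRTU transfection (cis promoters, endogenous TFs); 24 h dosing; TriZol RNA → oligo(dT) RT → PCR → 6-FAM primer extension → HpaI cut → CE. Bidirectional fit vs DMSO.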
# [19] = target: Bile acid receptor (Homo sapiens) (UniProt Q96RI1); assay: ATG_FXR_TRANS: Attagene TRANS-FACTORIAL HepG2 Assay for Farnesoid X Receptor (FXR) (AID 2282979; active means hit-call score of the fitted dose curve at least 0.9, where 1 is the maximum;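 further: hits raise reporter mRNA above DMSO so AC50 marks FXR activation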); details: HepG2 Attagene TRANS FXR-GAL4 reporter transcription
# Sequence of Bile acid receptor (Homo sapiens) (Q96RI1 whole entry, looked up, the tested form may be a part): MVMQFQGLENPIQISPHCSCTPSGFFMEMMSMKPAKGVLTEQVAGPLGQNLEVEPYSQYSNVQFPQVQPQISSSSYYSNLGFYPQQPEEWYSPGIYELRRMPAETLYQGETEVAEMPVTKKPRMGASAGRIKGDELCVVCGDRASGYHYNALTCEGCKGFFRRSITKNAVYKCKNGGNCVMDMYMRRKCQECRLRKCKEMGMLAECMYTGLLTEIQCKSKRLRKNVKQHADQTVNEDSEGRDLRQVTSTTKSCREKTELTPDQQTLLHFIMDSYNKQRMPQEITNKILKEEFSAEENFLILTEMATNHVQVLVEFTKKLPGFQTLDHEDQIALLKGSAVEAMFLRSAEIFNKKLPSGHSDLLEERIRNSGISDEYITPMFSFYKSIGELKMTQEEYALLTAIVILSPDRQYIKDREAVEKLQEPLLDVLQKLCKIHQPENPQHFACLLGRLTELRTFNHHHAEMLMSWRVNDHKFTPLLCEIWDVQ
# Procedure, shortened: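 Transient transfection of HepG2 with multiplexed GAL4-UAS reporter units; exogenous FXR-GAL4 chimera. Dose 24 h → TriZol RNA → oligo(dT) RT → PCR, 6-FAM primer extension, HpaI cut → CE. Gain vs DMSO.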
# [20] = target: Cellular tumor antigen p53 (Homo sapiens) (UniProt P04637); assay: ATG_p53_CIS: Attagene CIS-FACTORIAL HepG2 Assay for human p53 Transcription Factor (AID 2282994); details: HepG2 p53 cis-element reporter, Attagene mRNA; actives raise or lower the signal
# Sequence of Cellular tumor antigen p53 (Homo sapiens) (P04637 whole entry, looked up): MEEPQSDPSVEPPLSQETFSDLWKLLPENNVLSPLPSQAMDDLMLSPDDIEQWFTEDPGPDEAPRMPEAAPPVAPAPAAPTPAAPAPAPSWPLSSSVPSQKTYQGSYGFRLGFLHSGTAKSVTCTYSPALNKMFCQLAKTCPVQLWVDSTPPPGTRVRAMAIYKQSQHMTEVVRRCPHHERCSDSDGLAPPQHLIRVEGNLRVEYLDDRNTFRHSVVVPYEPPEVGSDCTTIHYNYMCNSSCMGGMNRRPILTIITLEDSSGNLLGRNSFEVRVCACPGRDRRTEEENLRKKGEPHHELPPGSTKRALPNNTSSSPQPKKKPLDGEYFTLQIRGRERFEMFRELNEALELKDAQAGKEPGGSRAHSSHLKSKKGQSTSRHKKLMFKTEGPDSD
# Procedure, shortened: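 Multiplexed reporter mRNA assay in human HepG2 liver cells; cis-regulated units report endogenous factor activity. Values come from bidirectional curve fitting against DMSO negative control after 24 h treatment.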
smiles,measurement,setting,value
c1ccc2c(c1)-c1cccc3c1c-2cc1ccccc13,outcome,[1],inactive
same,outcome,[2],inactive
same,outcome,[3],inactive
same,outcome,[4],inactive
same,outcome,[5],inactive
same,outcome,[6],inactive
same,outcome,[7],inactive
same,outcome,[8],inactive
same,outcome,[9],inactive
same,outcome,[10],inactive
same,outcome,[11],inactive
same,AC50,[12],204 nM (active) and 29.8 µM (active)
same,outcome,[13],inactive
same,outcome,[14],inactive
same,outcome,[15],inactive
same,outcome,[16],inactive
same,AC50,[17],0.148 µM (active)
O=S(=O)(O)c1ccc(N=Nc2c(O)ccc3cc(S(=O)(=O)O)ccc23)cc1,outcome,[1],inactive
same,outcome,[2],inactive
same,outcome,[4],inactive
same,outcome,[5],inactive
same,outcome,[6],inactive
same,outcome,[7],inactive
same,outcome,[8],inactive
same,outcome,[9],inactive
same,outcome,[10],inactive
same,outcome,[18],inactive
same,outcome,[11],inactive
same,outcome,[13],inactive
same,outcome,[14],inactive
same,outcome,[15],inactive
same,outcome,[16],inactive
same,outcome,[17],inactive
C=CCc1cc(S(=O)(=O)c2ccc(O)c(CC=C)c2)ccc1O,outcome,[1],inactive
same,outcome,[19],inactive
same,outcome,[5],inactive
same,outcome,[6],inactive
same,outcome,[8],inactive
same,AC50,[9],33.4 µM (active)
same,outcome,[10],inactive
same,outcome,[18],inactive
same,outcome,[11],inactive
same,AC50,[12],7.04 µM (active)
same,outcome,[13],inactive
same,AC50,[14],32 µM (active)
same,AC50,[15],12.8 µM (active)
same,AC50,[16],32 µM (active)
same,AC50,[17],27.1 µM (active)
OCc1ccccc1,outcome,[1],inactive
same,outcome,[3],inactive
same,outcome,[4],inactive
same,outcome,[5],inactive
same,outcome,[6],inactive
same,AC50,[7],14.2 µM (active)
same,outcome,[7],inactive
same,outcome,[8],inactive
same,outcome,[9],inactive
same,outcome,[10],inactive
same,outcome,[18],inactive
same,outcome,[11],inactive
same,outcome,[12],inactive
same,outcome,[13],inactive
same,outcome,[14],inactive
same,outcome,[15],inactive
same,outcome,[16],inactive
same,outcome,[17],inactive
C[Si](C)(C)C(F)(F)C(F)(F)C(F)(F)F,outcome,[1],inactive
same,outcome,[19],inactive
same,outcome,[2],inactive
same,outcome,[3],inactive
same,outcome,[4],inactive
same,outcome,[5],inactive
same,outcome,[6],inactive
same,outcome,[7],inactive
same,outcome,[8],inactive
same,outcome,[9],inactive
same,outcome,[10],inactive
same,outcome,[11],inactive
same,outcome,[13],inactive
same,outcome,[20],inactive
same,outcome,[14],inactive
same,outcome,[15],inactive
same,outcome,[16],inactive
same,outcome,[17],inactive
O=C(Cl)C(F)(F)C(F)(F)C(F)(F)C(=O)Cl,outcome,[1],inactive
same,outcome,[19],inactive
same,outcome,[2],inactive
same,outcome,[3],inactive
same,outcome,[4],inactive
same,outcome,[5],inactive
same,outcome,[6],inactive
same,outcome,[8],inactive
same,outcome,[9],inactive
same,outcome,[10],inactive
same,outcome,[18],inactive
same,outcome,[11],inactive
same,outcome,[13],inactive
same,outcome,[20],inactive
same,outcome,[14],inactive
same,outcome,[15],inactive
same,outcome,[16],inactive
same,outcome,[17],inactive
Cc1cccc(O)c1C,outcome,[1],inactive
same,outcome,[19],inactive
same,outcome,[2],inactive
same,outcome,[4],inactive
same,outcome,[6],inactive
same,outcome,[7],inactive
same,outcome,[8],inactive
same,outcome,[9],inactive
same,outcome,[10],inactive
same,outcome,[18],inactive
same,outcome,[12],inactive
same,outcome,[13],inactive
same,AC50,[20],168 µM (active)
same,outcome,[20],inactive
same,outcome,[14],inactive
same,outcome,[15],inactive
same,outcome,[16],inactive
same,outcome,[17],inactive
